Activity calls are given as the source filed them. The calls were made as follows: active = hit-call score of the fitted dose curve at least 0.9, where 1 is the maximum; inactive = score below 0.9.
Experiments:
Settings in all cases: mRNA level, 48 h; actives raise or lower the signal
CYP2C8 (gene 1558) = assay: LTEA_HepaRG_CYP2C8: Life Technologies and Expression Analysis (LTEA) Assay for CYP2C8 using HepaRG (AID 2283483)
Summary of the method: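 Differentiated HepaRG cells in serum-free induction medium exposed 48 h in duplicate to 8 half-log concentrations from 100 uM in 0.5% DMSO. CYP2C8 mRNA by qRT-PCR normalized to ACTB, GAPDH, POLR2A; bidirectional fit versus DMSO.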

CYP2C9 (gene 1559) = assay: LTEA_HepaRG_CYP2C9: Life Technologies and Expression Analysis (LTEA) Assay for CYP2C9 using HepaRG (AID 2283484)
Summary of the method: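 Differentiated human HepaRG cells in serum-free induction medium were exposed 48 h to chemicals in 8-point half-log series from 100 uM (0.5% DMSO), in duplicate. CYP2C9 mRNA was measured by qRT-PCR, normalized to ACTB/GAPDH/POLR2A, with bidirectional fitting versus DMSO.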

CYP2E1 (gene 1571) = assay: LTEA_HepaRG_CYP2E1: Life Technologies and Expression Analysis (LTEA) Assay for CYP2E1 using HepaRG (AID 2283485)
Summary of the method: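 Differentiated HepaRG cells were treated in duplicate for 48 h with chemicals in 0.5% DMSO, from 100 uM downward in half-log dilutions. RNA was then analysed by qRT-PCR for CYP2E1 induction or loss.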

CYP4A11 (gene 1579) = assay: LTEA_HepaRG_CYP4A11: Life Technologies and Expression Analysis (LTEA) Assay for CYP4A11 using HepaRG (AID 2283486)
Summary of the method: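 Readout is CYP4A11 transcript level by qRT-PCR, normalized to three housekeeping genes and fitted bidirectionally against 0.5% DMSO. Human HepaRG cells were treated 48 h, in duplicate, with an 8-point half-log series topping at 100 uM.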

[1] = read-out: Cytochrome P450 3A4 (Homo sapiens) (UniProt P08684); assay: LTEA_HepaRG_CYP3A4: Life Technologies and Expression Analysis (LTEA) Assay for CYP3A4 using HepaRG (AID 2283487)
Summary of the method: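 In a human hepatic line (HepaRG), duplicate wells were treated 48 h with up to 100 uM chemical in half-log dilutions. Endpoint: CYP3A4 mRNA induction or loss relative to 0.5% DMSO vehicle, by qRT-PCR.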

[2] = read-out: DNA damage-inducible transcript 3 (DDIT3), DDIT3 (gene 1649); assay: LTEA_HepaRG_DDIT3: Life Technologies and Expression Analysis (LTEA) Assay for DNA damage-inducible transcript 3 (DDIT3) using HepaRG (AID 2283488)
Summary of the method: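 Changes in DDIT3 transcript, in either direction relative to 0.5% DMSO vehicle, were quantified by TaqMan qRT-PCR after 48 h chemical exposure of HepaRG cells at 8 concentrations, maximum 100 uM.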

[3] = read-out: Pro-epidermal growth factor (Homo sapiens) (UniProt P01133); assay: LTEA_HepaRG_EGF: Life Technologies and Expression Analysis (LTEA) Assay for Epidermal growth factor (EGF) using HepaRG (AID 2283489)
Summary of the method: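 EGF transcript measured by Fluidigm TaqMan qRT-PCR with three housekeeping genes for normalization, 48 h after dosing HepaRG cultures in duplicate (top 100 uM, half-log steps, 0.5% DMSO vehicle). Gain or loss relative to DMSO fitted.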

[4] = read-out: Early growth response protein 1 (EGR1) transcription factor, EGR1 (gene 1958); assay: LTEA_HepaRG_EGR1: Life Technologies and Expression Analysis (LTEA) Assay for Early growth response protein 1 (EGR1) transcription factor using HepaRG (AID 2283490)
Summary of the method: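 Differentiated HepaRG cells in serum-free induction medium exposed 48 hours, duplicate, to 8 half-log concentrations up to 100 uM in 0.5% DMSO. EGR1 mRNA measured by TaqMan qRT-PCR, normalized to ACTB, GAPDH, POLR2A; bidirectional fit versus DMSO.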

[5] = read-out: Ezrin (EZR), EZR (gene 7430); assay: LTEA_HepaRG_EZR: Life Technologies and Expression Analysis (LTEA) Assay for Ezrin (EZR) using HepaRG (AID 2283491)
Summary of the method: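 Gain or loss of EZR mRNA is scored relative to 0.5% DMSO in human HepaRG cultures treated 48 h with test chemicals in duplicate, eight half-log concentrations from 100 uM.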

[6] = read-out: Cytochrome P450 3A7 (Homo sapiens) (UniProt P24462); assay: LTEA_HepaRG_CYP3A7: Life Technologies and Expression Analysis (LTEA) Assay for CYP3A7 using HepaRG (AID 2283492)
Summary of the method: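 CYP3A7 transcript measured by qRT-PCR (ACTB, GAPDH, POLR2A normalization) after 48 h chemical exposure of HepaRG cells in duplicate. Eight half-log concentrations, maximum 100 uM, 0.5% DMSO vehicle; bidirectional curve fitting against DMSO baseline.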

[7] = read-out: Fatty Acid-Binding Protein 1 (FABP1), FABP1 (gene 2168); assay: LTEA_HepaRG_FABP1: Life Technologies and Expression Analysis (LTEA) Assay for Fatty Acid-Binding Protein 1 (FABP1) using HepaRG (AID 2283494)
Summary of the method: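 Differentiated human HepaRG cells exposed 48 h in serum-free induction medium to eight half-log concentrations up to 100 uM (0.5% DMSO), duplicate. FABP1 mRNA by qRT-PCR, normalised to ACTB, GAPDH, POLR2A; bidirectional fitting against DMSO.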

[8] = read-out: Cytochrome P450 7A1 (Homo sapiens) (UniProt P22680); assay: LTEA_HepaRG_CYP7A1: Life Technologies and Expression Analysis (LTEA) Assay for Cytochrome P450 7A1 (CYP7A1) using HepaRG (AID 2283496)
Summary of the method: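 Gene expression endpoint in human HepaRG liver cells treated for 48 h with test chemicals (up to 100 uM, 0.5% DMSO). Values come from bidirectional concentration-response fitting versus DMSO.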

[9] = read-out: Glutathione S-Transferase (GSTA2), GSTA2 (gene 2939); assay: LTEA_HepaRG_GSTA2: Life Technologies and Expression Analysis (LTEA) Assay for Glutathione S-Transferase (GSTA2) using HepaRG (AID 2283497)
Summary of the method: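 Differentiated human HepaRG cells were exposed in duplicate for 48 h in serum-free induction medium, 8 points from 100 uM top in half-log steps, 0.5% DMSO. GSTA2 mRNA was measured by TaqMan qRT-PCR, normalized to ACTB, GAPDH and POLR2A; bidirectional fit versus DMSO.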

[10] = read-out: Glutamate-cysteine ligase catalytic (GCLC), GCLC (gene 2729); assay: LTEA_HepaRG_GCLC: Life Technologies and Expression Analysis (LTEA) Assay for Glutamate-cysteine ligase catalytic (GCLC) using HepaRG (AID 2283498)
Summary of the method: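 Differentiated HepaRG cells exposed 48 h in serum-free induction medium, eight-point half-log series topping at 100 uM in 0.5% DMSO, duplicates. GCLC mRNA by qRT-PCR normalized to ACTB, GAPDH and POLR2A, fitted bidirectionally versus DMSO.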

[11] = read-out: growth arrest and DNA damage 45 (GADD45G), GADD45G (gene 10912); assay: LTEA_HepaRG_GADD45G: Life Technologies and Expression Analysis (LTEA) Assay for growth arrest and DNA damage 45 (GADD45G) using HepaRG (AID 2283499)
Summary of the method: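 GADD45G transcript level by qRT-PCR (housekeeping-normalized: ACTB, GAPDH, POLR2A) after 48 h chemical treatment of a single HepaRG lot in serum-free induction medium; eight-point half-log series up to 100 uM in 0.5% DMSO, duplicates, up- or down-regulation scored.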

[12] = read-out: Glutamate-cysteine ligase regulatory (GCLM), GCLM (gene 2730); assay: LTEA_HepaRG_GCLM: Life Technologies and Expression Analysis (LTEA) Assay for Glutamate-cysteine ligase regulatory (GCLM) using HepaRG (AID 2283500)
Summary of the method: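 Human liver HepaRG cultures receive test chemicals for 48 hours at up to 100 uM in 0.5% DMSO. GCLM expression is measured by qRT-PCR and analysed for increases or decreases against vehicle.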

[13] = read-out: Heat shock 70 kDa protein 1 (HSPA1A), gene 3303; assay: LTEA_HepaRG_HSPA1A: Life Technologies and Expression Analysis (LTEA) Assay for Heat shock 70 kDa protein 1 (HSPA1A) using HepaRG (AID 2283502)
Summary of the method: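 HSPA1A induction in human HepaRG liver cells is measured after 48 h of chemical treatment (100 uM maximum, 0.5% DMSO vehicle). Expression comes from qRT-PCR normalized to endogenous controls.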

CYP3A5 (gene 1577) = assay: LTEA_HepaRG_CYP3A5: Life Technologies and Expression Analysis (LTEA) Assay for CYP3A5 using HepaRG (AID 2283493)
Summary of the method: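 mRNA induction or loss of CYP3A5 assessed in HepaRG after 48 h dosing, 100 uM top concentration, duplicate wells; TaqMan qRT-PCR with ACTB, GAPDH, POLR2A normalization; 0.5% DMSO as negative control.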

Chain of Cytochrome P450 3A4 (Homo sapiens) (P08684 whole entry, looked up): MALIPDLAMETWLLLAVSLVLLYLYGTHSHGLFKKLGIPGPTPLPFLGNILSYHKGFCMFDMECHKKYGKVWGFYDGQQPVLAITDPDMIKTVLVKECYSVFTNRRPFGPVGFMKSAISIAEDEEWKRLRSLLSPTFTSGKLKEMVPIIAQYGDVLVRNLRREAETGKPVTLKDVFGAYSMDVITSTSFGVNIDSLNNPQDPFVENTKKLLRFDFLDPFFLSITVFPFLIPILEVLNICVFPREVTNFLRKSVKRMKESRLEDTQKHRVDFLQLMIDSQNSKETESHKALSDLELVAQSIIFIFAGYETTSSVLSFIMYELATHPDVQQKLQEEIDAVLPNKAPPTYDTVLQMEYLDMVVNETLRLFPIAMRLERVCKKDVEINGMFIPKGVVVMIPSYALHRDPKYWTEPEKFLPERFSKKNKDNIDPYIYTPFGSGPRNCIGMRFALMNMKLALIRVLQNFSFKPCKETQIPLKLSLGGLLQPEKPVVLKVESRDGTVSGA
Chain of Cytochrome P450 3A7 (Homo sapiens) (P24462 whole entry, looked up): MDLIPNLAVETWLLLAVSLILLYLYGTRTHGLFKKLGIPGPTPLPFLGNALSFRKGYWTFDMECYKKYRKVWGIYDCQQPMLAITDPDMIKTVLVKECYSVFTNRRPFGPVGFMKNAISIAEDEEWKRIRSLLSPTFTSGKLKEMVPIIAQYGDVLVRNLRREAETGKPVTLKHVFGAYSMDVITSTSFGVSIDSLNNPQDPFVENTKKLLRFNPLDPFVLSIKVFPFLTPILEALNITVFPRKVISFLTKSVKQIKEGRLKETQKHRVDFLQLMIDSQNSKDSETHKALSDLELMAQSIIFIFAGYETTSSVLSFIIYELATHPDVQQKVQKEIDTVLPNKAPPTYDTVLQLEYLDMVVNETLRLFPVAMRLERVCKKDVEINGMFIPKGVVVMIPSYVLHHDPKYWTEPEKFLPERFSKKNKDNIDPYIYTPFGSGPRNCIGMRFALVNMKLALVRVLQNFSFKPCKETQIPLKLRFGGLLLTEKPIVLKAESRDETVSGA

COc1cc(OC)nc(Sc2cccc(Cl)c2C(=O)O)n1
outcome (CYP2C8 (gene 1558)): inactive | outcome (CYP2C9 (gene 1559)): inactive | AC50 (CYP2E1 (gene 1571)): 29.7 µM (active) | outcome (CYP4A11 (gene 1579)): inactive | AC50 [1]: 50 µM (active) | outcome [2]: inactive | outcome [3]: inactive | outcome [4]: inactive | outcome [5]: inactive | outcome [6]: inactive | outcome [7]: inactive | outcome [8]: inactive | outcome [9]: inactive | outcome [10]: inactive | outcome [11]: inactive | outcome [12]: inactive | outcome [13]: inactive

O=C(O)c1cc(Oc2ccc(C(F)(F)F)cc2Cl)ccc1[N+](=O)[O-]
AC50 (CYP2C8 (gene 1558)): 8.77 µM (active) | outcome (CYP2C9 (gene 1559)): inactive | outcome (CYP2E1 (gene 1571)): inactive | AC50 (CYP4A11 (gene 1579)): 50 µM (active) | outcome [2]: inactive | outcome [3]: inactive | outcome [4]: inactive | outcome [5]: inactive | AC50 [6]: 50 µM (active) | AC50 (CYP3A5 (gene 1577)): 50 µM (active) | AC50 [7]: 20.3 µM (active) | outcome [8]: inactive | outcome [9]: inactive | outcome [10]: inactive | outcome [11]: inactive | outcome [12]: inactive | outcome [13]: inactive

COP(=O)(OC)OC(Br)C(Cl)(Cl)Br (centres undefined)
outcome (CYP2C8 (gene 1558)): inactive | outcome (CYP2C9 (gene 1559)): inactive | outcome (CYP2E1 (gene 1571)): inactive | outcome (CYP4A11 (gene 1579)): inactive | outcome [1]: inactive | outcome [2]: inactive | outcome [3]: inactive | outcome [4]: inactive | outcome [5]: inactive | outcome [6]: inactive | outcome [7]: inactive | outcome [8]: inactive | outcome [9]: inactive | outcome [11]: inactive | outcome [12]: inactive | outcome [13]: inactive

CC(C)[C@H](C(=O)O[C@H](C#N)c1cccc(Oc2ccccc2)c1)c1ccc(Cl)cc1
outcome (CYP2C9 (gene 1559)): inactive | AC50 (CYP2E1 (gene 1571)): 50 µM (active) | outcome (CYP4A11 (gene 1579)): inactive | AC50 [1]: 10.5 µM (active) | outcome [2]: inactive | outcome [3]: inactive | outcome [5]: inactive | outcome [6]: inactive | outcome (CYP3A5 (gene 1577)): inactive | outcome [7]: inactive | outcome [8]: inactive | outcome [9]: inactive | outcome [11]: inactive | outcome [12]: inactive | outcome [13]: inactive

C=C(C)[C@H]1Cc2c(ccc3c2O[C@@H]2COc4cc(OC)c(OC)cc4[C@@H]2C3=O)O1
AC50 (CYP2C8 (gene 1558)): 1.36 µM (active) | AC50 (CYP2C9 (gene 1559)): 3.67 µM (active) | AC50 (CYP2E1 (gene 1571)): 0.591 µM (active) | AC50 (CYP4A11 (gene 1579)): 0.838 µM (active) | AC50 [2]: 1.27 µM (active) | AC50 [3]: 50 µM (active) | AC50 [4]: 15.7 µM (active) | AC50 [5]: 1 µM (active) | AC50 [7]: 1.25 µM (active) | AC50 [8]: 3.69 µM (active) | AC50 [9]: 3 µM (active) | AC50 [11]: 1.18 µM (active) | AC50 [12]: 2.57 µM (active) | AC50 [13]: 28.9 µM (active)

Reference: PubChem BioAssay (EPA / NIEHS)
